For ten compounds, Potency, outcome and activity change, positive = activation results are on record in PubChem BioAssay (Tox21).

The nature of test [1]: qHTS assay to identify small molecule antagonists of the estrogen related receptor (ERR) signaling pathway from Tox21 library - cell viability counter screen (AID 1224834). Also: nearly all actives have a fitted effect of over 30% in size. Also: potency is read from the fitted curve at half-maximal effect. In outline:
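CellTiter-Fluor fluorescence measured; ERR cells; 17.5 h compound incubation at 37 C; 30 min reagent step.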
(Quantitative high-throughput screening tests each substance at several concentrations.)

Test [2] concerns the target Luciferin 4-monooxygenase (Photinus pyralis) (UniProt P08659). Briefly: qHTS assay to identify small molecule inhibitors of firefly luciferase (AID 1224835). Also: nearly all actives have a fitted effect of over 25% in size. In outline: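 Biochemical qHTS: compounds run as interplate titrations against purified firefly enzyme, with D-luciferin and ATP each at its KM concentration. Light output recorded by CCD imaging.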
The nature of test [3]: qHTS assay to identify small molecule agonists of the constitutive androstane receptor (CAR) signaling pathway - cell viability counter screen (AID 1224836). Also: nearly all actives have a fitted effect of over 45% in size. In outline:
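Multiplexed viability check: HepG2-CYP2B6-hCAR cells, 15-point compound dosing, 0.75 uM PK11195 final, 23 h at 37 C, CellTiter-Fluor fluorescence.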

The target in test [4] is Nuclear receptor subfamily 1 group I member 3 (Homo sapiens) (UniProt Q14994). Description: qHTS assay to identify small molecule antagonists of the constitutive androstane receptor (CAR) signaling pathway (AID 1224838).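 Also: HepG2 cells stably expressing hCAR with CYP2B6 luciferase reporter stimulated by CITCO; nearly all actives have a fitted effect of over 40% in size.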 In outline:
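Reporter luminescence was quantified after 24 h exposure of hCAR/CYP2B6-2.2kb double-stable HepG2 cells to compounds at 15 concentrations in the presence of 50 nM CITCO final.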

Test [5] has the same target. Description: qHTS assay to identify small molecule agonists of the constitutive androstane receptor (CAR) signaling pathway (AID 1224839). Also: nearly all actives have a fitted effect of over 15% in size. Also: potency is read from the fitted curve at half-maximal effect. In outline:
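Using human hepatoma HepG2 cells engineered with hCAR and a CYP2B6-2.2kb reporter, 15-concentration compound series were incubated 24 h alongside PK11195 at 0.75 uM final, with luminescence quantified afterwards.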

The nature of test [6]: qHTS assay to identify small molecule antagonists of the estrogen related receptor signaling pathway with the pleiotropic PPARgamma coactivator (PGC) from Tox21 10K library - cell viability counter screen (AID 1224840; active = well fitted cell-killing curve with a large enough effect in the repeat runs, not every such curve was filed as active; also: nearly all actives have a fitted effect of over 40% in size; also: potency is read from the fitted curve at half-maximal effect). The essentials: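 Here the PGC/ERR cells serve as a cytotoxicity control: they are exposed to compounds for 17.5 hours at 37 C, and live-cell signal is quantified using CellTiter-Fluor fluorescence.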

Test [7] addresses Thyrotropin receptor (Homo sapiens) (UniProt P16473). Description: qHTS assay to identify small molecule agonists of the thyroid stimulating hormone receptor (TSHR) signaling pathway (AID 1224843; calls by dose curve; also: nearly all actives have a fitted effect of over 45% in size; also: potency is read from the fitted curve at half-maximal effect). In outline: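 TSHR-HEK293 cells in agonist mode, 30 min room-temperature step, then cAMP measured by competitive HTRF (cAMP-d2 with anti-cAMP cryptate) after 1 h at room temperature. Tested at 15 concentrations in triplicate.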

The nature of test [8]: qHTS assay to identify small molecule agonists of the hypoxia (HIF-1) signaling pathway - cell viability counter screen (AID 1224844; calls by dose curve; also: nearly all actives have a fitted effect of over 50% in size; also: potency is read from the fitted curve at half-maximal effect). The essentials: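 Multiplexed with the HRE beta-lactamase assay, this viability read used CellTiter-Glo luminescence (30 min, RT) on HRE-bla ME-180 cells treated 17 hrs with compounds in 0.5% dialyzed FBS medium.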
The nature of test [9]: qHTS assay to identify small molecule agonists of H2AX (AID 1224845; active = well fitted activation curve with a large enough effect in the signal ratio in the repeat runs, not every such curve was filed as active; the % refers to the signal ratio). In outline: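 Wild-type CHO-K1 cells, plated overnight, exposed 3hr at 37C to 15 concentrations (0.76% DMSO final). Lysed, then HTRF anti-pH2AX (S139) cryptate and anti-H2AX-d2 antibodies, 24 hr room temperature; 665/620 nm emission read.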
Test [10] in a line: qHTS assay to identify small molecule agonists of the hypoxia (HIF-1) signaling pathway (AID 1224846; active = well fitted activation curve with a large enough effect in the signal ratio in the repeat runs, not every such curve was filed as active; the % refers to the signal ratio). In outline: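 Hypoxia-pathway activation was scored as increased beta-lactamase from an HRE-controlled reporter in ME-180 cells; plated at 2,000 cells per well with 0.5% dialyzed FBS, they were exposed 17 hrs to compounds and then given CCF4-AM.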
A short description of test [11]: qHTS assay to identify small molecule agonists of H2AX - cell viability counter screen (AID 1224847; calls by dose curve; also: nearly all actives have a fitted effect of over 30% in size; also: potency is read from the fitted curve at half-maximal effect). The essentials:
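After overnight plating of 1000 CHO-K1 cells per well, a 15-concentration compound series was applied for 3 hr at 37C. Luminescence from CellTiter-Glo, read following 30 min at room temperature, reflected cell viability.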

Test [12] is described as follows: qHTS RealTime-Glo MT Cell Viability Assay in HepG2 cells - 24 hour (AID 1224867). Also: nearly all actives have a fitted effect of over 50% in size. Also: potency is read from the fitted curve at half-maximal effect. The essentials:
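HepG2 suspension premixed with RealTime-Glo reagents is plated at 600 cells per well and left 5 h at 37 C/5% CO2. Compounds in DMSO then go in, and bioluminescence reflecting viable cell number is recorded over 40 h.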

The nature of test [13]: qHTS RealTime-Glo MT Cell Viability Assay in HEK293 cells - 32 hour (AID 1224868). Also: nearly all actives have a fitted effect of over 50% in size. Also: potency is read from the fitted curve at half-maximal effect. In outline:
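Reads taken at 0, 8, 16, 24, 32 and 40 h from the same wells. HEK293 cells (600/well) carried RealTime-Glo reagents from seeding, with compound added after a 5 h settle at 37 C.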

A short description of test [14]: A CellTox Green Cytotoxicity Assay to monitor cytotoxicity in HEK293 cells - 0 hour (AID 1224869). Also: nearly all actives have a fitted effect of over 50% in size. In outline: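 Seeding of HEK293 cells together with cytotoxicity dye preceded a 5 h incubation at 37 C/5% CO2. Test compounds in DMSO were then added and fluorescence monitored across 40 h.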
Test [15] is described as follows: qHTS RealTime-Glo MT Cell Viability Assay in HepG2 cells - 40 hour (AID 1224870). Also: nearly all actives have a fitted effect of over 50% in size. Also: potency is read from the fitted curve at half-maximal effect. In outline:
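HepG2 cells (600/well) mixed with RealTime-Glo MT reagent, settled 5 h at 37 C/5% CO2 before compound addition. Nonlytic NanoLuc luminescence from viable-cell prosubstrate reduction read repeatedly during 40 h treatment at 37 C.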

The nature of test [16]: qHTS assay to identify small molecule antagonists of the estrogen related receptor signaling pathway with the pleiotropic PPARgamma coactivator (PGC) from Tox21 10K library (AID 1224841; call rule not given here; also: potency is read from the fitted curve at half-maximal effect). The essentials:
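Each well held 2,000 PGC/ERR cells, pre-incubated six hours (37 C, 5% CO2). Test substances in DMSO were added by pin tool and left for 18 h at 37 C before luciferase detection by One-Glo.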

Test [17] in a line: qHTS assay to identify small molecule agonists of the estrogen related receptor signaling pathway with the pleiotropic PPARgamma coactivator (PGC) from Tox21 10K library (AID 1224842). Also: nearly all actives have a fitted effect of over 15% in size. The essentials:
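PGC/ERR reporter cell line, 2,000 cells per well, incubated 6 h at 37 C before 23 nL compound in DMSO was added. After 18 h at 37 C, One-Glo luminescence read following 30 min at room temperature.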

Test [18] is described as follows: qHTS assay to identify small molecule agonists of the estrogen related receptor (ERR) signaling pathway from Tox21 library (AID 1224849; calls by dose curve; also: nearly all actives have a fitted effect of over 15% in size). As to conditions: ERR reporter cell line, ONE-Glo luciferase, 18 h; at 92.4 µM (top of the series) unless noted. The essentials: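 Six hours post-seeding at 37 C/5% CO2, ERR cells receive DMSO-solubilised compounds; after 18 h at 37 C, ONE-Glo reagent is applied and luminescence recorded.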

A short description of test [19]: qHTS assay to identify small molecule antagonists of the constitutive androstane receptor (CAR) signaling pathway - cell viability counter screen (AID 1224837). Also: nearly all actives have a fitted effect of over 45% in size. In outline: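 Using CellTiter-Fluor, viability is scored in HepG2 cells stably carrying hCAR and a 2.2kb CYP2B6 reporter after 23 hr compound exposure across 15 concentrations, with CITCO present at 50 nM.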

Test [20] in a line: qHTS assay to identify small molecule antagonists of the estrogen related receptor (ERR) signaling pathway from Tox21 library (AID 1224848). Also: nearly all actives have a fitted effect of over 50% in size. In outline:
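ERR reporter cell line (from NTP) seeded 2,000 cells/well, rested 6 h at 37 C/5% CO2, then pin-dosed with compounds in DMSO. After 18 h at 37 C, ONE-Glo added; luminescence read after 30 min at room temperature.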

Values without a mark were called inactive. Records with an inconclusive call do not appear. Calls of active or inactive are those of the source. Unless noted, calls follow the shape of the dose curve; as a rule, active = well fitted curve in the direction sought with a large enough effect in the repeat runs; inconclusive = weak or mixed curves; inactive = no such curve, though single readings can be large; an effect the other way counts as inactive or inconclusive.
% is scaled to controls: 0 for no effect and ±100 for the full control effect.

Luciferin 4-monooxygenase (Photinus pyralis), sequence (P08659 whole entry, looked up): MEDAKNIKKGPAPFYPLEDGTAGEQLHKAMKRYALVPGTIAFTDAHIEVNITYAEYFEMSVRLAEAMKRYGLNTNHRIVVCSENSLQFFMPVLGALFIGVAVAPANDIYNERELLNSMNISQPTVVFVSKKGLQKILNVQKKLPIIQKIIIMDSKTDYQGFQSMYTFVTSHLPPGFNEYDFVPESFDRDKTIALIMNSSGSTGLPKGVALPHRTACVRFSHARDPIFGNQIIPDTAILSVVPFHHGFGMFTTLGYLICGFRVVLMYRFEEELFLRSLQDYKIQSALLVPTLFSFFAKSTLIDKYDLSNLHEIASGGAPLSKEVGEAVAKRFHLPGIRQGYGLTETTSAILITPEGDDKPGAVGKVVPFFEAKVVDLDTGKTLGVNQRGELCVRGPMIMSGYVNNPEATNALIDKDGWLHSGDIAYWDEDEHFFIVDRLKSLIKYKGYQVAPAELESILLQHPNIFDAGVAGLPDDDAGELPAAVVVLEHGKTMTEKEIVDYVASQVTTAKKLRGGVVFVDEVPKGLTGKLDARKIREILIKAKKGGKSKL
Nuclear receptor subfamily 1 group I member 3 (Homo sapiens), sequence (Q14994 whole entry, looked up): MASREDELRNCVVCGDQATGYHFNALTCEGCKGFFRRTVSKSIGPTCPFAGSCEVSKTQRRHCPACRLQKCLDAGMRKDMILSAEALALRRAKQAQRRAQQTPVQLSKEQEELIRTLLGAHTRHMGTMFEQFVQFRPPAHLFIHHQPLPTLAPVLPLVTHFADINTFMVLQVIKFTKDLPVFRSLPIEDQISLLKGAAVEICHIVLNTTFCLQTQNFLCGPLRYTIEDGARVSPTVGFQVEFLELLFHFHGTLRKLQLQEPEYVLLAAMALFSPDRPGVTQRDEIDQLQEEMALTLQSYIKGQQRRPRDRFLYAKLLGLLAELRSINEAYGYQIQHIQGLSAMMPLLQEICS
Thyrotropin receptor (Homo sapiens), sequence (P16473 whole entry, looked up): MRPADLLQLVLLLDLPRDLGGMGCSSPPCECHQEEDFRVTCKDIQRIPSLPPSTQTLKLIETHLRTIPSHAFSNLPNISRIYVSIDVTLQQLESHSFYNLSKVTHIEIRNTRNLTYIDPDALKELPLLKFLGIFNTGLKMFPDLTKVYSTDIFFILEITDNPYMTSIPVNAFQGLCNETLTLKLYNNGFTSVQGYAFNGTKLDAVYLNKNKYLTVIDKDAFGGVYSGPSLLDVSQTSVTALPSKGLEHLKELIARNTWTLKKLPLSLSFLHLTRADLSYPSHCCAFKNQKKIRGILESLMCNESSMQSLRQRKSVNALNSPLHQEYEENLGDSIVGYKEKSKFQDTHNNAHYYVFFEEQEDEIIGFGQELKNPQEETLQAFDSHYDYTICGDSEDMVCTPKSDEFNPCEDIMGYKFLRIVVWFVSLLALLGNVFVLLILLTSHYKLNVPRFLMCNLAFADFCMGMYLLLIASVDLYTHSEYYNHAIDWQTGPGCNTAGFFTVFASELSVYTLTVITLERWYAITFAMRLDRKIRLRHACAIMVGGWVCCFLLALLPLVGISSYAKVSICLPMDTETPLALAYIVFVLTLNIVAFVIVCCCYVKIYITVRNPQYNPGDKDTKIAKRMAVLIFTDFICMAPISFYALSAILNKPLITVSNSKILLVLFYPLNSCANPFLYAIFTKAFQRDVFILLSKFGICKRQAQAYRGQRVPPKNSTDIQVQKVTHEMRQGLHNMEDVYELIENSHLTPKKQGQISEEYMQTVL

As for `CCCSC(=O)N(CCC)CCC`, the Potency result in test [1], in test [2], in test [3], in test [4], in test [5] and in [6] was “inactive” in each case. Further, the Potency result in test [7], in test [8], in [9], in test [11], in test [12] and in test [13] was “inactive” in each case. Also, the Potency entry in [14] and in test [15] was “inactive” throughout. Also, in test [10], the compound was called inactive.

In the case of `CCC#N`, the Potency entry in test [1], in test [2], in [3], in test [4], in test [5] and in test [6] was “inactive” each time. The Potency entry in [16], in test [7], in test [8], in test [9], in test [11] and in test [12] was “inactive” each time. The Potency entry in test [13], in test [14] and in [15] was “inactive” throughout. The result in [17] was inactive. For the same compound, the activity change, positive = activation in test [18] was 0.336%.

For `O=[N+]([O-])c1cccc(O)c1`, the Potency result in [1], in test [3], in test [19], in test [4], in [5] and in test [6] was “inactive” each time. The Potency result in test [7], in test [8], in test [9], in test [12], in test [13] and in [14] was “inactive” in each case. Besides, the Potency entry in test [15] was “inactive”. Further, the compound was called inactive in test [10].

With `N#CC(CCc1ccc(Cl)cc1)(Cn1cncn1)c1ccccc1` (configuration not stated), the Potency in test [1] is 30.6 µM (active); in test [5], 21.7 µM (active); in test [6] it was 34.4 µM (active); in test [16] it was 34.4 µM (active); in test [7], 8.63 µM (active); in test [8], 30.9 µM (active). For the same compound, the results for the Potency in [11], in test [12] and in [15] were 50.5 µM (active), 38.9 µM (active) and 49 µM (active), respectively. The Potency entry in test [2], in [4], in [9] and in [14] was “inactive” in each case. Also, the call in test [17] was inactive. In addition, in test [18], the activity change, positive = activation is -69.7%.

Take `CCCSC(=O)Cl`: the Potency result in test [1], in [3], in [19], in [4], in test [5] and in test [6] was “inactive” each time. Besides, the Potency result in test [7], in test [8], in [9], in test [11], in test [12] and in [13] was “inactive” in each case. Also, the Potency result in test [14] and in test [15] was “inactive” each time. The compound was called inactive in test [10].

On to `N#Cc1c(Cl)cccc1Cl`, for which the Potency result in test [1], in [3], in test [19], in [4], in [5] and in test [6] was “inactive” in each case. Besides, the Potency entry in [16], in test [8], in test [9], in test [11], in test [12] and in test [13] was “inactive” in each case. Besides, the Potency entry in test [14] and in [15] was “inactive” in each case. Further, the result in [17] and in test [10] was inactive. Moreover, the activity change, positive = activation in test [18] is 7.33%.

As to `CCOC(=O)N(C)C(=O)CSP(=S)(OCC)OCC`, the Potency entry in [1], in [3], in test [19], in test [4], in test [6] and in [8] was “inactive” throughout. Moreover, the Potency result in test [9], in test [11], in [12], in test [13], in test [14] and in test [15] was “inactive” throughout. Further, the Potency in [5] was 34.4 µM (active). Moreover, the compound was called inactive in [10].

Turning to `OC(c1ccc(F)cc1)(c1cncnc1)c1ccccc1Cl` (configuration not stated), the Potency entry in test [1], in test [2], in test [3], in test [4], in test [5] and in test [6] was “inactive” each time. For the same compound, the Potency entry in test [8], in test [9], in test [11], in test [12], in test [13] and in test [14] was “inactive” each time. For the same compound, the Potency result in [15] was “inactive”.

Regarding `CCCCCCI`, the Potency result in [1], in test [3], in test [19], in [4], in [5] and in test [6] was “inactive” throughout. The Potency result in test [8], in [9], in test [11], in [20], in test [13] and in test [14] was “inactive” each time. Also, the call in test [17] and in test [10] was inactive. For the same compound, in [18], the activity change, positive = activation is -0.122%. Moreover, the Potency in [15] is 24.6 µM (active).

Regarding `C[C@H]1CCC[C@H](O)CCCCCc2cc(O)cc(O)c2C(=O)O1`, the Potency is 61.6 µM (active) in [1], 54.9 µM (active) in test [16] and 34.9 µM (active) in test [13]. The Potency entry in test [2], in test [3], in test [4], in test [5], in test [7] and in test [8] was “inactive” throughout. For the same compound, the Potency entry in test [9], in test [12], in test [14] and in test [15] was “inactive” each time. Moreover, the outcome in test [17] and in [10] was inactive. Moreover, the activity change, positive = activation in test [18] is -54.5%.
